# CCHFV vOTU inh – CCHFV vOTU protease inhibitors, primary screen, biochemical, Pep-AMC substrate, fluorescence | inhibition, % at 11.5 µM | AID 651958, 2012 | Crimean-Congo hemorrhagic fever virus L polyprotein viral ovarian tumor (vOTU) protease … | actives 0.55% (n = 370,000)
# GDH-TPI counter-1 – GDH-TPI coupling enzyme inhibitors, primary screen, artefact control for M. tuberculosis FBA inhibitor project, biochemical, absorbance, full deck; GDH-TPI coupled enzyme counterscreen, NADH absorbance; inhibition, % at 4.8 µM; actives 1.2% (n = 360,000)
# Mtb FBA inh – Mtb FBA enzyme inhibitors, primary screen, biochemical, fluorescence, strain H37Rv. Fructose-bisphosphate aldolase (Mycobacterium tuberculosis (strain ATCC 25618 / H37Rv)), …. purified M. tuberculosis FBA, fluorescence read-out. inhibition, % at 1 µM. actives 2.3% (n = 360,000); in the data active = inhibition above about 27%
# Target sequence (P9WQA3 whole entry, looked up): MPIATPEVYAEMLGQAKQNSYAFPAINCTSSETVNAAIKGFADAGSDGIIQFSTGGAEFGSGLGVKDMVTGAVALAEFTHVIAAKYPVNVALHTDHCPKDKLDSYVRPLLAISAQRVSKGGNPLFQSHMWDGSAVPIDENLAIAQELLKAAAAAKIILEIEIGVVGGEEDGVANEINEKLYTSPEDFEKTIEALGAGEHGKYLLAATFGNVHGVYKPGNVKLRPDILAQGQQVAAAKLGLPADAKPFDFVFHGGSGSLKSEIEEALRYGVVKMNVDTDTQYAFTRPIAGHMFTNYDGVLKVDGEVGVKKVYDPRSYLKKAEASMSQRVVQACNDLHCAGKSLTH
# BH1578 lux ind – inducers of Vibrio cholerae quorum light production without autoinducers, primary screen, BH1578 luxS cqsA deficient, single point. V. cholerae BH1578 lux reporter, luminescence, 6 h. activation, % at 18.7 µM. actives 0.16% (n = 350,000). AID 588436, 2011; in the data active = activation mostly above about 9.7%, no sharp cut-off
# Mtb FBA inh conf – M. tuberculosis aldolase blockers, biochemical, fluorescence, strain H37Rv, confirmation. shares compounds with Mtb FBA inh. purified M. tuberculosis FBA, fluorescence read-out. inhibition, % at 1 µM. actives 78% (n = 5,600). AID 651616, 2012; in the data active = inhibition above about 27%
# GDH-TPI counter-2 – GDH-TPI coupling enzyme inhibitors, artefact control for M. tuberculosis FBA inhibitor project, biochemical, fluorescence, high throughput; shares compounds with Mtb FBA inh; GDH-TPI coupled enzyme counterscreen; inhibition, % at 1 µM; actives 81% (n = 5,600); AID 652141, 2013; in the data active = inhibition above about 10%
# Numbers stand for hits; n = inactive; x = no result shown; + = active, no number. In the library only some 3.9% were active in any assay of this set; here they are far more common. Cut-off read from the data, not from the text of the source, unless noted: active = inhibition above about 30%; inactive = the rest.
SMILES,CCHFV vOTU inh,GDH-TPI counter-1,Mtb FBA inh,BH1578 lux ind,Mtb FBA inh conf,GDH-TPI counter-2
COc1ccc(-c2cnc3c(NC=O)cc(-c4ccc(S(C)(=O)=O)cc4)cn23)cc1OC,n,n,n,n,x,x
CC(C)(C)CC(C)(C)Nc1c(-c2ccc(O)cc2)nc2cnccn12,n,n,59.2,n,+,+
CCc1cc(=O)oc2c(C)c(OC(C)C(=O)N3CCC[C@@H]3C(=O)O)ccc12 (stereo partly drawn),n,n,42,n,54,61
COc1ccc(N2C(=O)C3ON(C4SC(=S)N(C)C4(C)C)C(c4ccc([N+](=O)[O-])cc4)C3C2=O)cc1 (stereo not drawn),n,n,n,n,x,x
COc1ccc(C=C(C#N)C(=O)c2ccccc2)cc1,n,x,x,x,x,x
COc1ccc(N2C3=C(C(=O)CC(C)(C)C3)C(c3ccccc3OC)C3=C2CC(C)(C)CC3=O)cc1,n,n,50,n,76,60
Cc1c(Cc2ccccc2)c(=O)oc2cc(OCC(=O)NC(Cc3ccc(Cl)cc3)C(=O)O)ccc12 (stereo not drawn),n,n,92,n,170,151
Cc1ccc(NC(=O)c2ccccc2F)nc1,n,n,33.2,n,95.7,78.1
CCN(CC)C(=O)COc1ccc2oc(C)c(C(=O)OC)c2c1,n,n,n,x,x,x
OCCNc1nc(N2CCN(c3ccccc3)CC2)nc2ccccc12,n,n,107,n,+,177
CC(=O)c1cccc(NC(=S)Nc2cccc3ccccc23)c1,n,n,42,n,63,33
COc1ccc(CNC(=O)c2c(C)cc(=O)oc2C)cc1,n,n,n,n,x,x
CCOc1ccc(N2CC(C(=O)Nc3nnc(SCCOC)s3)CC2=O)cc1 (stereo not drawn),n,n,n,n,x,x
CSCC[C@H](NC(=O)Cc1c(C)c2c(cc(C)c3c(C)coc32)oc1=O)C(=O)O,n,n,53,n,+,187
CCC(=O)N(CCc1ccccc1)Cc1cc2cc3c(cc2[nH]c1=O)OCO3,n,n,40,n,36,26
CCCCN(C(=O)NC(=O)C1=C(N2CCOCC2)/C(=C/c2ccccc2)CC1)S(C)(=O)=O,n,n,44,n,128,83
O=C(c1ccc([N+](=O)[O-])cc1)N1CCC(n2nnc3cc(F)ccc32)CC1,n,n,n,n,x,x
Cc1cc(C)n2cc(CSc3nnnn3-c3ccccc3C)nc2n1,n,n,n,n,x,x
COc1cc(C(C(=O)NC(C)(C)C)N(C(=O)CNC(=O)c2cccs2)c2ccc(C(C)C)cc2)cc(OC)c1OC (stereo not drawn),n,n,n,n,x,x
Oc1ccc2ccccc2c1CNc1cnc2ccccc2c1,n,n,50,n,n,n
CSc1ccc(/C=N/NC(=O)c2ccc(C)c(C)c2)cc1,n,n,n,n,x,x
COc1ccc(N=CC2=C(O)CC(C)(C)CC2=O)cc1OC,n,n,n,n,x,x
CCOC(=O)Cn1cc(C(=O)c2ccco2)c2ccccc21,n,n,n,n,x,x
CCc1cccc(C)c1NC(=S)N(CCN(C)C)C(C)c1cccnc1 (stereo not drawn),n,n,n,n,x,x
O=C(O)C1CSC(c2ccc3c(c2)OCO3)N1 (stereo not drawn),n,n,42,n,n,n
SMILES,CCHFV vOTU inh,GDH-TPI counter-1,Mtb FBA inh,BH1578 lux ind,Mtb FBA inh conf,GDH-TPI counter-2
CC1=C(C#N)C(c2cccnc2)C2=C(CC(c3ccc(Cl)cc3)CC2=O)N1 (stereo not drawn),n,n,70.2,n,n,n
O=C(OCC(=O)N(Cc1ccccc1)Cc1ccccc1)c1ccccc1NCCO,n,n,95.2,n,n,n
CCOC(=O)CC1(NC(=O)C2CCC(=O)N(CCc3ccc(OC)cc3)C2)CCCCC1 (stereo not drawn),n,n,n,n,x,x
CC(C)n1cnc2c(Nc3cccc(Cl)c3)nc(NCCCO)nc21,n,n,34,n,130,98
COc1cc2ccccc2cc1C(=O)Nc1ccc(C)cn1,n,n,n,n,x,x
Cc1cccc(C(=O)N=c2sccn2C)c1[N+](=O)[O-],n,n,n,n,x,x
CCCc1cc(=O)oc2cc(C)cc(OC(C)C(=O)NCCCN3CCOCC3)c12 (stereo not drawn),n,n,80,n,n,n
N#C/C(=C\c1cccnc1)c1ccccn1,n,n,37,n,45,41
COc1ccc(NC(=O)NNC(=O)c2ccc3ccccc3c2O)c(OC)c1,n,n,40,n,52,44
